An excerpt weighted towards active compounds, which were near 19% of everything screened.
Pf growth 48h: P. falciparum growth inhibition at 48 hours (one generation); P. falciparum luciferase growth in erythrocytes, 48 h; Potency, µM (series often up to 28.7 µM), for inactives: at the top dose activity change, negative = inhibition, usual class: inhibitors; actives 5.9% (n = 310,000); further: potency means the concentration at half of the fitted maximal effect; on the % scale 0 is the no-effect control and ±100 the full control effect
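First compound was added to culture medium, then infected red cells at 0.1% parasitemia and 2% hematocrit (final). After incubation at 37 C under 5% CO2, luciferase detection reagent was dispensed and light output recorded.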
Pf growth 96h: P. falciparum growth inhibition at 96 hours; P. falciparum luciferase reporter growth, 96 h; actives 6.9% (n = 320,000); Potency, µM (highest dose often 28.7 µM), inactives show at the top dose activity change, negative = inhibition, hits mostly inhibitors; further: potency means the concentration at half of the fitted maximal effect; on the % scale 0 is the no-effect control and ±100 the full control effect
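Luminescence readout: decreased luciferase signal marks inhibited growth of reporter-expressing P. falciparum in infected red cells (2% hematocrit, 0.05% parasitemia final), exposed to compound two generations (96 h, 37 C, 5% CO2).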
SARS PLP yeast: blocks SARS-CoV papain-like protease in a yeast assay. Potency, µM (titrated, usually from 32.9 µM), for the others: top-dose activity, positive = growth rescue, actives largely listed as activators. actives 0.19% (n = 330,000). S. cerevisiae expressing SARS-CoV PLpro, growth rescue; calls by dose curve; further: potency means the concentration at half of the fitted maximal effect; 0% is about no effect; nearly all actives have a fitted effect of over 55% in size
AMA1 RON2 block: inhibitors of Plasmodium falciparum AMA1-RON2 interaction. AlphaScreen AMA1-biotinylated RON2 peptide binding. Potency, µM (doses to about 58.2 µM), for the others: top-dose activity change, negative = inhibition, usual class: inhibitors. actives 0.2% (n = 360,000);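 further: potency means the concentration at half of the fitted maximal effect; 0% = vehicle wells and -100% = peptide control; nearly all actives have a fitted effect of over 45% in size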
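AMA1 (3D7) with his tag at 25 nM final met compounds first, then biotinylated RON2 peptide at 25 nM; detection used donor plus acceptor beads, 10 µg/mL apiece, read by AlphaScreen after 30 min at room temperature.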
Cycloheximide cs: counter-screen hit for Shiga toxin inhibitors, cycloheximide | cell reporter, cycloheximide protein synthesis inhibition counterscreen | max response, % | actives 12% (n = 300,000) | AID 2314; in the data active means max response mostly above about 13%, no sharp cut-off; inactive means mostly below about 14%; further: read at 38.3 µM for the half of the compounds with a filed dose; 0% is about no effect
Shiga toxin inh: inhibitors of Shiga toxin in Vero cells. Vero cells, Shiga toxin protein synthesis inhibition reporter. actives 9.2% (n = 290,000). inhibition, % at 38.7 µM; in the data active means inhibition mostly above about 28%, no sharp cut-off; inactive means mostly below about 43%; further: 0% is about no effect
Numbers without * were called inactive; i = inactive; ? = inconclusive; / = not tested or not shown. Unless noted, the call rests on the fitted dose curve; in most records, active means well fitted curve in the direction sought with a large enough effect; inconclusive means small, poorly fitted or top-dose-only effect, or another doubt; inactive means no such curve, though single readings can be large; an effect the other way counts as inactive or inconclusive.

SMILES	Pf growth 48h	Pf growth 96h	SARS PLP yeast	AMA1 RON2 block	Cycloheximide cs	Shiga toxin inh
CN1CCC(NC(=O)c2cccc(Oc3ccccc3)c2)CC1	-1%	10%	3%	-12%	-3	-11
CCOC(=O)Cn1c(-c2cccnc2)nc(-c2ccccc2)c1-c1ccccc1	4.1µM*	2.3µM*	0%	-20%	-1	-10
O=C(CSc1ccc2c(c1)OCCO2)Nc1ccc2c(c1)OCO2	4%	/	-2%	-7%	15*	-12
CCn1nnc(NC(=O)COc2ccc([N+](=O)[O-])cc2)n1	6%	21%	0%	5%	19*	23
Cc1cc(C)c(-n2c(C)cc(/C=C3/NC(=O)NC3=O)c2C)c(C)c1	?	5.9µM*	-38%	-4%	-3	-15
O=c1cc(N2CCCCC2)c(-c2ccccc2)nn1Cc1ccc(F)cc1	?	13µM*	3%	-4%	-4	-2
Oc1[nH]c2ccccc2c1N=Nc1nc2ccccc2s1	/	297%	-2%	6%	35*	49*
CCC(N=c1cc(-c2ccc(OC)cc2)oc2ccc(C)cc12)C(=O)O (stereo unspecified)	110%	227%	-8%	-10%	82*	77*
O=C1Nc2ccccc2N=C(c2ccc3c(c2)OCO3)C1N(C(=O)c1ccc2ccccc2c1)C1CC1 (stereo unspecified)	/	/	/	-10%	/	/
O=C(NC1CCCCC1)C(c1ccncc1)N(Cc1ccccc1)C(=O)c1ccc(-c2ccccc2)[nH]1 (stereo unspecified)	?	-3%	-5%	-27%	-2	-13
CC(NC(=O)C(=O)NN=C1CCCCCCCCCCC1)c1ccccc1 (stereo unspecified)	3%	328%	0%	-3%	-2	-7
COc1ccc2[nH]c3c(N4CC(C)OC(C)C4)ncnc3c2c1 (stereo unspecified)	/	?	0%	2%	9	-8
Cc1ccc(NC(=O)CSc2nnc3ccccn23)cc1S(=O)(=O)N1CCOCC1	?	?	5%	-8%	-2	-4
COC(=O)Oc1ccc(/C=N/NC(=O)CN(c2ccccc2Cl)S(C)(=O)=O)cc1OC	/	-22%	0%	-1%	-3	-3
Cc1nc(N2CCCCC2)sc1C(=O)c1cccc([N+](=O)[O-])c1	?	-65%	1%	?	37*	84*
OCCN1CCN(c2ncnc3c2sc2nc(N4CCOCC4)c4c(c23)CCC4)CC1	13µM*	-10%	-2%	-21%	-4	-17
CCCC[C@H](NC(=O)[C@H](CC(C)C)NC(=O)CNC(=O)[C@@H](NC(=O)[C@H](Cc1ccccc1)NC(=O)[C@H](CO)NC(=O)[C@@H](N)CC(=O)O)C(C)C)C(N)=O	/	/	/	/	-7	-11
O=C(CSCc1cnn(-c2ccccc2)c1-n1cccc1)NCc1cccs1	/	4.7µM*	-15%	-3%	-1	-7
CC(C)NC(=O)C(C)Oc1ccc(S(=O)(=O)NCc2ccc3c(c2)OCO3)cc1 (stereo unspecified)	?	38%	7%	-10%	-2	/
CC(C)C(=O)Nc1nnc(CCc2nnc(NC(=O)C(C)C)s2)s1	6%	?	-2%	-15%	-5	15
C/C(=N\NC(=O)C1CC1c1ccccc1)c1cccs1 (stereo unspecified)	-22%	-1%	0%	19%	-2	-14
CC(C)[C@H](NC(=O)[C@@H]1Cc2c([nH]c3ccccc23)C2c3ccccc3C(=O)N21)C(=O)N1CCC[C@@H]1C(=O)O (stereo partly specified)	-11%	15µM*	-2%	0%	-3	-7
CSc1ccccc1NC(=O)c1cc(C(C)C)on1	/	/	-8%	11%	50*	117*
Cn1cnnc1SCc1ccc(C(=O)N=Nc2c(O)n(Cc3ccc(Cl)cc3)c3ccccc23)cc1	2.3µM*	3.7µM*	2%	-4%	-2	11
COCCNC(=O)C1(C)CCN(C(=O)c2ccc(C(F)(F)F)nc2C)C1 (stereo unspecified)	/	/	/	14%	/	/
SMILES	Pf growth 48h	Pf growth 96h	SARS PLP yeast	AMA1 RON2 block	Cycloheximide cs	Shiga toxin inh
COC(=O)c1cn(-c2ccc(Cl)cc2)c(=O)c2ccccc12	2.9µM*	/	-18%	-2%	-3	-14
Cc1ccc(NC(=O)Cn2c(O)c(N=NC(=O)c3cc4ccccc4cc3O)c3ccccc32)cc1	26%	-29%	4%	-20%	9	-4
CCOc1ccc(NC(=O)CN(C)C(=O)c2cn(-c3ccc(F)cc3)nc2-c2cccc(OC)c2)cc1OCC	12µM*	?	-22%	-10%	/	/
CCC1=[N+](CC(=O)c2ccc(C)cc2)CCn2c(C)ccc21	3.3µM*	?	0%	-16%	23*	13
CCC1S/C(=N/N=C/c2ccco2)N(Cc2ccccc2C)C1=O (stereo unspecified)	?	?	-4%	-26%	9	38*
O=C(COC(=O)c1ncc(Cl)c(Cl)c1Cl)NC(=O)NCc1ccccc1	12%	4%	1%	-2%	-4	-10
CCC(=O)Nc1nnc(/C=C/c2ccc(OC)cc2)s1	26%	30%	-2%	10%	32*	55*
Cc1ccc(S(=O)(=O)N2CCSC2c2ccco2)cc1 (stereo unspecified)	-2%	?	-5%	-22%	-1	-7
O=C(NC1CCCCC1)c1csnn1	/	/	/	1%	/	/
O=C(NCc1ccccc1)C(c1ccc(C(F)(F)F)cc1)N1CCN(CCN2CCOCC2)CC1 (stereo unspecified)	/	/	/	10%	/	/
Cc1ccc(F)c(C2C3C=CCC(c4cccc(-c5ccc(N(C)C)cc5)c4)C3C(=O)N2Cc2ccccc2)c1 (stereo unspecified)	2.9µM*	2.9µM*	-2%	?	-1	-6
Oc1ccc2ccccc2c1/C=N/c1nc2c(s1)CCCC2	/	-10%	2%	-5%	14*	5
CC(=O)Nc1ccc(S(=O)(=O)NC(C(=O)O)C(C)O)cc1 (stereo unspecified)	-3%	48%	0%	-14%	-2	-11
O=C(c1ccccc1-n1cccn1)N1CCc2c([nH]c3ccccc23)C1c1ccccn1 (stereo unspecified)	?	4.7µM*	0%	2%	11*	17
CCCCC(=O)OCc1c(-c2cccc(OC)c2)ncc2ccccc12	25%	?	0%	17%	/	/
CC(=O)N1CCN(c2ccc(Nc3ncnc4c3oc3ccccc34)cc2)CC1	-21%	?	-7%	-20%	43*	128
O=C(O)c1ccc(/C=N/Nc2nnnn2-c2ccccc2)cc1	7%	21%	-6%	-3%	-2	2
O=C(Nc1ccccc1C(F)(F)F)N1CCN(c2ccc3nnc(-c4ccc(F)cc4)n3n2)CC1	12µM*	?	8%	3%	1	43
C/C(=N\OCc1cccc(C(=O)O)c1)c1ccc(Cl)cc1	1µM*	i	-4%	3%	78*	125*
COc1ccc(OCC(O)Cn2c(=N)n(Cc3ccccc3)c3ccccc32)cc1 (stereo unspecified)	?	?	-1%	13%	-3	-16
COc1cccc(-c2nc3ccccc3s2)c1O	165%	9%	-1%	-3%	27*	64
O=C(N/N=C/c1cccnc1)c1ccccc1Cl	15%	-20%	1%	-5%	17*	61*

High-throughput results deposited in PubChem by National Center for Advancing Translational Sciences (NCATS).
